Results on 91 compounds are retold here after PubChem BioAssay AID463173 (ICCB-Longwood Screening Facility, Harvard Medical School, 2010).

Screen size: about 52,000 compounds; about 4,300 (8.3%) were called active. Rule as the data show it: active = survival mostly below about 52% (no sharp cut-off); inactive = mostly above about 56%. The full list was thinned out, with actives kept by preference.

In this assay the test system is DeltatarO mutant. As to the kind of experiment: growth inhibition of S. aureus wild type versus tarO mutant, primary screen, teichoic acid synthesis inhibitors, RN4220, OD600 (AID 463173). As to conditions: OD600, 18 h, active compounds read low, screened at 18.75 µg/mL (by protocol).
As for `CC(C)CCn1c(=O)c2sccc2n2c(CCCC(=O)NCc3ccc(F)cc3)nnc12`, the survival is 88% (inactive). As to `COC(=O)CC1Oc2ccc(C)cc2-n2cc(-c3ccc(C)cc3)nc21` (stereo unspecified), the survival is 37% (active). As for `Cc1ccccc1N1CC(c2nc3ccccc3n2CCC2CCCCC2)CC1=O` (stereo unspecified), the survival is 16% (active). Consider `Cc1cccc(N(C(=O)c2csnn2)C(C(=O)NC2CCCCC2)c2ccco2)c1` (stereo unspecified), for which the survival is 87% (inactive). For the compound `CCOc1ccccc1CN(CCc1ccc2c(c1)OCO2)Cc1cc(OC)c(OC)cc1OC`, the survival is 56% (inactive).

With `CCOC(=O)c1c(C)c(C(=O)NCCc2ccc(OC)cc2)c(C)n1C`, the survival is 99% (inactive). In the case of `CCCNC(=O)C1CCN(C(=O)N2CC(C)Oc3ccccc32)CC1` (stereo unspecified), the survival is 65% (inactive).

With `COc1ccc(OC)c(NC(=O)CCNS(=O)(=O)c2cccc3nsnc23)c1`, the survival is 49% (inactive).

Take `Cc1ccc(C2c3cccn3CCN2S(=O)(=O)c2ccc([N+](=O)[O-])cc2)cc1` (stereo unspecified): the survival is 99% (inactive). As to `Cc1cc(C)c2c(=O)c3c(oc2c1)C(=O)N(Cc1ccc(F)cc1)C3c1cccc(O)c1` (stereo unspecified), the survival was 52% (active).

With `COc1ccccc1Nc1nn2c(=O)c3ccc(C(=O)N4CCCCC4)cc3nc2s1`, the survival is 71% (inactive). As to `CCOc1ccc(CCNC(=O)CCc2c(C)nc3c(-c4ccccc4)c(C)nn3c2C)cc1OCC`, the survival was 70% (inactive). On to `Cn1c(=O)n(C)c2cc(S(=O)(=O)Nc3ccccc3C(=O)O)ccc21`, for which the survival is 105% (inactive). To `Cc1cc2oc(C(=O)Nc3c(C)n(C)n(-c4ccccc4)c3=O)cc(=O)c2cc1C` belongs 78% (inactive). Take `COc1ccc(/C=C/C(=O)Nc2sc(C)c(C)c2C(=O)O)cc1`: the survival is 60% (inactive). With `CCOc1ccc(CNC(=O)c2cc3c(=O)n(Cc4cccs4)ccc3nc2C)cc1`, the survival was 112% (inactive). Consider `C=Cc1ccc(CSc2nnc(C)n3c2cc2occc23)cc1`, for which the survival was 42% (active). In the case of `CC(=O)N1c2ccccc2C(=O)C1N1CCN(c2cccc(C)c2C)CC1` (stereo unspecified), the survival is 80% (inactive).

Consider `COc1ccc(-c2cc(C(F)(F)F)nc(SCC(=O)Nc3ccc(C(C)=O)cc3)n2)cc1`, for which the survival was 59% (inactive).

Regarding `CC1=C(C(=O)Nc2ccccc2C)C(c2ccccn2)n2ncnc2N1` (stereo unspecified), the survival is 94% (inactive). As to `CCNC(=O)C1CCCN(c2nnc(C)c3c(C)n(-c4ccc(C)cc4)nc23)C1` (stereo unspecified), the survival is 78% (inactive). In the case of `O=C(CSc1nc(-c2ccco2)cc(C(F)(F)F)n1)Nc1ccccc1`, the survival was 102% (inactive).

On to `COCCCNC(=O)c1sc2nc3n(c(=O)c2c1C)CCC3`, for which the survival is 91% (inactive). `COc1ccc(Cl)cc1NC(=O)c1cnc(N2CCCCC2)c2ccccc12`: the survival is 78% (inactive). For `COc1ccc(-c2nc(C)c(CCNC(=O)C(=O)Nc3c(C)cccc3C)s2)cc1OC`, the survival was 85% (inactive). To `Cc1nc2ccn(Cc3cccnc3)c(=O)c2cc1C(=O)NCc1ccc(Cl)cc1` belongs 69% (inactive); to `CCCCNC(=O)CSc1nc2ccccc2nc1Cc1ccc(C)cc1`, 87% (inactive); to `CCCOC(=O)c1c(C)oc2c1cc(NS(=O)(=O)c1ccc(OCC)cc1)c1ccccc12`, 56% (active). `Cc1ccc(CSc2nc3ccsc3c(=O)n2CCC(C)C)cc1`: the survival was -5% (active). In the case of `CCOc1ccc(-c2cc(C(=O)NCc3ccccc3)c3c(-c4ccc(CC)cc4)[nH]nc3n2)cc1`, the survival was 47% (active). For `CCCOc1ccc(C2C(=O)N(C3CCC(C)CC3)CC(=O)N2CCC2=CCCCC2)cc1OC` (stereo unspecified), the survival is 80% (inactive).

For the compound `COc1ccc(CCNc2nc3cc(OC)c(OC)cc3c3nc(-c4ccccc4)nn23)cc1OC`, the survival is 93% (inactive).

Turning to `CCN1CCN(Cc2c(O)ccc3oc(C)c(C(=O)Nc4ccc(OC)c(Cl)c4)c23)CC1`, the survival is 66% (inactive). Turning to `Cc1cc(Nc2cccc(Cl)c2)nc2ccc(NC(=O)Cc3ccc(Cl)cc3)cc12`, the survival is 105% (inactive). In the case of `COc1ccc(OCC(=O)N(Cc2cccc(OC)c2)C2CCS(=O)(=O)C2)cc1` (stereo unspecified), the survival was 79% (inactive).

Turning to `O=C(CSc1nnc(Cc2ccccc2)n1Cc1ccco1)NC1CCCC1`, the survival was 44% (active). As to `CC(=O)N1CCc2c(sc(NC(=O)CSc3ccc(F)cc3)c2-c2nc3ccccc3s2)C1`, the survival was 108% (inactive). With `COc1cccc(C2C=C(c3ccc(C)cc3)Nc3c(C(=O)Nc4ccc(F)cc4)cnn32)c1OC` (stereo unspecified), the survival was 0% (active).

On to `CCc1ccc(CNC(=O)C2CCN(C(=O)N3CC(CC)Oc4ccc(C)cc43)CC2)cc1` (stereo unspecified), for which the survival was 55% (inactive). For `COc1cc(-c2noc(CSc3nc(-c4ccc(F)cc4)cc(=O)[nH]3)n2)cc(OC)c1OC`, the survival was 69% (inactive). Consider `CCOC(=O)N1CCc2c(sc3c2c(=O)n(Cc2ccccc2)c(=O)n3CC(=O)Nc2ccc(C)cc2C)C1`, for which the survival was 71% (inactive). Turning to `Cc1cccc2nc(-c3cccnc3)c(Nc3ccc(C(C)C)cc3)n12`, the survival is 70% (inactive). Turning to `CCOc1ccc(NC(=O)Cn2c(CCC(=O)O)ccc2-c2ccc(C)cc2)cc1`, the survival was 65% (inactive). In the case of `CCCOC(=O)c1ccc(Nc2c(C(=O)OCC)cnc3c(C)cc(Cl)cc23)cc1`, the survival is 11% (active). In the case of `O=c1c2sc3ccccc3c2n(Cc2cccc(C(F)(F)F)c2)c(=O)n1Cc1ccc(F)cc1`, the survival is 114% (inactive). `CCCN(C(=O)c1c(C)oc2ncnc(N3CCOCC3)c12)c1ccc(Cl)c(Cl)c1`: the survival was 46% (inactive). With `Cc1ccc(S(=O)(=O)c2nc(-c3cccs3)oc2SC(C)C)cc1`, the survival is 66% (inactive). As to `COc1ccc2c(c1)c1c(c(=O)n(Cc3ccccc3)c(=O)n1Cc1ccc(C)cc1)n2C`, the survival was 80% (inactive). Under `CCc1nn(CC(=O)N2CCN(c3cccc(C)c3C)CC2)c(=O)c2cc3sccc3n12` stands 134% (inactive).

In the case of `COC(=O)c1c(NC(=O)c2ccccc2C(=O)O)sc2c1CCCC2`, the survival was 92% (inactive). For `Cc1nc2ccc(S(=O)(=O)NCC(=O)Nc3ccc(F)cc3F)cc2s1`, the survival is 120% (inactive). To `COc1ccccc1N1CCN(C(=O)c2cc3c(-c4ccccc4F)nn(C)c3s2)CC1` belongs 46% (active); to `Cc1cccc(-n2c(SCc3nc(-c4ccccc4C)no3)nnc2-c2ccccc2)c1`, 74% (inactive). Turning to `O=C(COCc1cc(-c2ccco2)on1)Nc1cc(Cl)ccc1O`, the survival is 0% (active). For `O=C1CSC(c2ccccc2)N1Nc1nc(N2CCOCC2)nc(N2CCOCC2)n1` (stereo unspecified), the survival was 101% (inactive).

For `Cc1ccc2onc(CC(=O)Nc3ccc(C(C)C)cc3)c2c1`, the survival is 46% (active). Consider `CCOc1cccc(C(=O)Nc2ccc(Cl)cn2)c1`, for which the survival is 72% (inactive). In the case of `COc1ccc(C(=O)Nc2ccc3nc4c(c(Nc5ccccc5OC)c3c2)CCCC4)c(OC)c1`, the survival was 48% (active). Consider `Cc1cccc(NC(=O)c2ccc(F)c(S(=O)(=O)N3CCC4(CC3)OCCO4)c2)c1`, for which the survival was 72% (inactive). In the case of `CCC1SC(NC(=O)COc2ccc(OC)cc2)=NC1=O` (stereo unspecified), the survival was 104% (inactive). Turning to `Cc1ccc(OCC(=O)Nc2ccc(OCc3cc(=O)n4cccc(C)c4n3)cc2)cc1C`, the survival was -5% (active). `CC(O)Cc1nsc(NC(=O)c2cccs2)n1` (stereo unspecified): the survival is 81% (inactive). Under `Cc1ccc(CN2CCSc3ccc(C(=O)N4CCN(c5cccc(C)c5C)CC4)cc32)cc1` stands 27% (active); under `COc1cc(NC(=O)C(Cc2ccccc2)NS(=O)(=O)c2cccs2)cc(OC)c1` (stereo unspecified), 102% (inactive); under `O=C(CSCc1ccc(F)cc1)N1CCN(c2ccccc2F)CC1`, 102% (inactive).

In the case of `COc1ccc(Br)cc1CNC(=O)C1CCCCN1S(=O)(=O)c1ccc(F)cc1` (stereo unspecified), the survival is 81% (inactive). Take `COc1ccc(C2CC(=O)c3c([nH]c(C(=O)OC4CCCCCC4)c3C)C2)cc1` (stereo unspecified): the survival is 79% (inactive). As for `COc1ccc(-c2nc3ccccc3s2)cc1NC(=O)COc1ccccc1C`, the survival is 142% (inactive). As for `CCCN1C(=O)c2[nH]nc(-c3ccccc3O)c2C1c1ccc(OCc2ccccc2)c(OC)c1` (stereo unspecified), the survival was 44% (active).

As for `CCN(CC)c1ccc(NC(=O)c2cnn3c(C(F)F)cc(-c4ccccc4)nc23)cc1`, the survival was 59% (active).

On to `COc1ccc(-n2nc3ccc(NC(=O)COc4ccc(C)c(C)c4)cc3n2)cc1`, for which the survival was 56% (inactive).

Regarding `COc1ccc(C)cc1NC(=O)C1CCC(CNS(=O)(=O)c2ccc3c(c2)CCCC(=O)N3)CC1` (stereo unspecified), the survival is 67% (inactive). As for `CCc1cnc2c(c1SCC(=O)NCc1ccc(F)cc1)c(=O)n(C)c(=O)n2C`, the survival is 119% (inactive). Consider `Cc1nc2cc(-c3ccccc3)nn2c(C)c1CCC(=O)N1CCN(c2ccccc2)CC1`, for which the survival was 56% (inactive). For `Cc1ccc2cc(C(c3nnnn3C3CCCC3)N3CCCc4ccccc43)c(=O)[nH]c2c1` (stereo unspecified), the survival was 97% (inactive).

Take `Cc1cc(-c2ccc(C)c(S(=O)(=O)Nc3cccc(C)n3)c2)on1`: the survival was 75% (inactive). In the case of `CCc1ccc2nc(N(Cc3cccnc3)C(C)=O)sc2c1`, the survival is 91% (inactive).

On to `CCc1ccc(NCc2cc3ccc(OC)cc3n(CC(=O)Nc3ccc(F)cc3F)c2=O)cc1`, for which the survival is 79% (inactive).

Regarding `O=C(Nc1ccc(F)c(Cl)c1)C1CCCN(S(=O)(=O)c2cccc3nsnc23)C1` (stereo unspecified), the survival is 67% (inactive).

As to `Cc1cccc(Cc2cnc(NC(=O)C3Cc4ccc(C)cc4C(=O)O3)s2)c1` (stereo unspecified), the survival was 85% (inactive). Regarding `O=c1c2sc3ccccc3c2n(Cc2ccc(Cl)cc2)c(=O)n1Cc1ccco1`, the survival was 83% (inactive). As for `COc1ccc(NC(=O)NC(C)c2c(-n3cccc3)sc(C)c2C)cc1OC` (stereo unspecified), the survival was 58% (inactive). For the compound `COc1ccccc1-c1nc(S(=O)(=O)c2ccccc2)c(N2CCC(C)CC2)o1`, the survival is 19% (active).

For the compound `CCN1CCN(c2c(S(=O)(=O)c3ccc(Cl)cc3)cnc3ccccc23)CC1`, the survival is 77% (inactive). To `COc1ccc(Cn2ccc3nc(C)c(C(=O)NCc4ccc(C)cc4)cc3c2=O)cc1` belongs 60% (inactive); to `Cc1c(NC(=O)Nc2ccccc2C(F)(F)F)c(=O)n(-c2ccccc2)n1C`, 92% (inactive). In the case of `CNC(=O)c1c(NC(=O)c2cc(=O)c3ccccc3o2)sc2c1CCC2`, the survival is 94% (inactive).

Regarding `COc1ccccc1NC(=O)CSC1=Nc2ccccc2C2=NC(CC(=O)NCc3ccccc3)C(=O)N12` (stereo unspecified), the survival was 71% (inactive). For `O=C(CS(=O)(=O)Cc1ccccc1)Nc1ccc2c(c1)OCO2`, the survival was 69% (inactive). To `CCn1c(C(=O)N2CCC(C(=O)NCCc3ccc(C)cc3)CC2)cc2sccc21` belongs 58% (inactive); to `CCC1(C)Cc2c(sc3nc(SC)n(-c4ccc(C)cc4)c(=O)c23)CO1` (stereo unspecified), 33% (active).
